From PubChem BioAssay (NCATS)
Records with an inconclusive call do not appear. Values without a mark were called inactive. Calls come from the whole dose curve; as a rule, active = well fitted inhibition curve with a large enough effect; inconclusive = small, poorly fitted or top-dose-only effect; inactive = flat fitted curve, though single readings scatter.

The compounds below were run against Calcium and integrin-binding protein 1 (Homo sapiens) (UniProt Q99828) (assay: Primary qHTS for Identification of Calcium Integrin Binding Protein 1 (CIB1) Competitor (AID 1508620;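 note: GST tagged CIB1 binding a fluorescein labelled alphaIIb integrin peptide tracer; top concentration of the series differs between compounds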)). Conditions: CIB1-GST / FITC-alphaIIb peptide fluorescence polarization; series mostly up to 114 µM; activity change, negative = inhibition: at the top concentration.
Outline: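 CIB1-GST (1 uM final) and compound incubated 15 min at room temperature before adding FITC-alphaIIb peptide tracer (100 nM final). Competition for binding read by fluorescence polarization (ex 480, em 540) after another 15 min at room temperature.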
% is set by controls: 0 for no effect and ±100 for the full control effect.

Sequence of Calcium and integrin-binding protein 1 (Homo sapiens) (Q99828 whole entry, looked up): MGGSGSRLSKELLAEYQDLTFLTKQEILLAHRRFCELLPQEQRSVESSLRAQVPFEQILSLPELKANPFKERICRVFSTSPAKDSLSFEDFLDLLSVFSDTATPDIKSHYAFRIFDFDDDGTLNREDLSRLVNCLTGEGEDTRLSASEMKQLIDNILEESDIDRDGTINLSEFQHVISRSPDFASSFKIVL

| SMILES | activity change, negative = inhibition |
| --- | --- |
| CNC(=O)c1ccccc1Nc1nc(Nc2ccc(N3CCNCC3)cc2)ncc1Cl | -6.03% |
| CC1(C)CCC[C@@]2(C)C1[C@H](OC(=O)/C=C/C=C/C(=O)O)C=C1COC(=O)[C@@]12O (stereo not given in full) | 0.996% [at 57.7 µM] |
| C/C=C1\[C@H](O[C@@H]2O[C@H](CO)[C@@H](O)[C@H](O)[C@H]2O)OC=C(C(=O)OC)[C@H]1CC(=O)OC[C@H]1O[C@@H](OCCc2ccc(O)cc2)[C@H](O)[C@@H](O)[C@@H]1O | -0.91% [at 30.2 µM] |
| CC1CC(=O)C2=C(CCC3(O)C(O)c4c(O)cccc4C(=O)C23O)C1 (stereo not given) | -0.519% [at 57.7 µM] |
| N#Cc1ccc2[nH]cc(CCCCN3CCN(c4ccc5oc(C(N)=O)cc5c4)CC3)c2c1 | -0.265% |
| CC/C=C/CC1=C(CCCCC(CCC(=O)O)OC(C)=O)CCC1=O (stereo not given) | -19.2% [at 57.7 µM] |
| C[C@]12C=C[C@@]3(CCC4[C@](C)(CO)CCC[C@@]4(C)C3CC1)C2 (stereo not given in full) | 2.29% |
| O=C1NC(Cc2ccccc2)C(=O)N2CCCC12 (stereo not given) | -5.51% |
| CCCCNc1ccc(-c2ccc(CN3CCOCC3)cn2)c(NC2CCC(O)CC2)c1 (stereo not given) | -2.49% [at 57.7 µM] |
| CC1CCC2(OC1)OC1CC3C4CCC5C[C@@H](O[C@@H]6O[C@H](CO[C@@H]7OC[C@@H](O)[C@H](O)[C@H]7O)[C@H](O)[C@H](O)[C@H]6O)CC[C@]5(C)C4CC[C@]3(C)C1C2C (stereo not given in full) | 2.94% [at 30.2 µM] |
| CCC[C@@H]1O[C@@H]2C[C@H]3[C@@H]4CCC5=CC(=O)C=C[C@]5(C)[C@H]4[C@@H](O)C[C@]3(C)[C@]2(C(=O)CO)O1 | -2.11% |
| CC(=O)O[C@H]1CC[C@@]2(C)C(CC[C@@H](C)[C@]23Cc2c(O)cc4c(c2O3)CN([C@@H](CCC(=O)O)C(=O)O)C4=O)C1(C)C (stereo not given in full) | 1.44% [at 57.7 µM] |
| COc1cc2c(cc1O)CC[C@H]1[C@@H]2CC[C@]2(C)[C@H](O)CC[C@@H]12 | 5.04% |
| CC1OC(O[C@H]2CC[C@@]3(C)C(CC[C@]4(C)C3CC=C3C5CC(C)(C)CC[C@]5(C(=O)OC5OC(CO)C(OC6OC(COC7OCC(O)C(O)C7O)C(O)C(O)C6O)C(O)C5O)CC[C@]34C)C2(C)C)C(O)C(O)C1OC1OCC(OC2OCC(O)C(O)C2O)C(O)C1O (stereo not given in full) | -11.1% [at 12.4 µM] |
| CCn1cc(NC(=S)Nc2cc(Cl)ccc2OC)c(C(N)=O)n1 | -2.79% |
| C(#Cc1nc2ncccc2nc1OCCN1CCCC1)c1ccccc1 | 1.89% |
| CC1COC2(OC3CC4C5CC(O[C@@H]6O[C@H](C)[C@@H](O[C@@H]7O[C@@H](C)[C@H](O)[C@@H](O)[C@H]7O)[C@H](O)[C@H]6O)C6CC(O)CCC6(C)C5CCC4(C)C3C2C)C(O)C1 (stereo not given in full) | 5.29% [at 30.2 µM] |
| CCC(Nc1ncnc2nc[nH]c12)c1nc2cccc(F)c2c(=O)n1-c1ccccc1 (stereo not given) | 1.35% |
| CC(=O)OC/C=C(\C)C(CC1C(C)=C(OC(C)=O)C(=O)C2C(C)(C)C(O)CCC12C)OC(C)=O (stereo not given) | -10.7% [at 57.7 µM] |
| CC12CCC3c4ccc(O)cc4CCC3C1CC(OC1OC(C(=O)O)C(O)C(O)C1O)C2O (stereo not given) | 0.174% |

| SMILES | activity change, negative = inhibition |
| --- | --- |
| Cn1nc(C(C)(C)C)cc1C(=O)NC(Cc1cccc(Cl)c1)C(=O)NCC#N (stereo not given) | -1.06% |
| C=C(CCC1=C(C)[C@H]2[C@H](CC3[C@@H]4CC=C5C[C@@H](O)C[C@@H](O)[C@]5(C)C4[C@H](O)C[C@@]32C)O1)CO[C@@H]1O[C@H](CO)[C@@H](O)[C@H](O)[C@H]1O (stereo not given in full) | -1.41% [at 30.2 µM] |
| COc1ccc(CC2NCCc3c2[nH]c2ccc(C)cc32)cc1OC (stereo not given) | -1.48% |
| C=C1C[C@]23C[C@H]1[C@@H](O)C[C@H]2[C@@]12C=C[C@H](O)[C@@](C)(C(=O)O1)[C@H]2[C@@H]3C(=O)O | -0.601% [at 57.7 µM] |
| CCCNc1ccc2ncc(-c3ccc4[nH]ncc4c3)n2n1 | -13.4% |
| CC(=O)C12OC(C)(C)OC1CC1C3CCC4=CC(=O)C=CC4(C)C3(F)C(O)CC12C (stereo not given) | 1.61% |
| CC(=O)O[C@@H]1[C@H](O)[C@@H](O[C@@H]2O[C@@H](C)[C@H](O[C@@H]3OC[C@@H](O)[C@H](O[C@@H]4OC[C@@H](O)[C@H](O)[C@H]4O)[C@H]3O)[C@@H](O[C@@H]3O[C@H](CO)[C@@H](O)[C@H](O)[C@H]3O)[C@H]2O)[C@H](OC(=O)[C@]23CCC(C)(C)C[C@H]2C2=CCC4[C@@]5(C)CC[C@H](O[C@@H]6O[C@H](C(=O)O)[C@@H](O)[C@H](O[C@@H]7OC[C@@H](O)[C@H](O)[C@H]7O)[C@H]6O[C@@H]6O[C@H](CO)[C@H](O)[C@H](O)[C@H]6O)[C@@](C)(C=O)C5CC[C@@]4(C)[C@]2(C)CC3)O[C@@H]1C (stereo not given in full) | -6.59% [at 12.4 µM] |
| CC1CC(O)/C=C/C(O)C(O)CC(=O)Cc2c(Cl)c(O)cc(O)c2C(=O)O1 (stereo not given) | -3.8% [at 57.7 µM] |
| COC(=O)N[C@@H](C)CNc1nccc(-c2cn(C(C)C)nc2-c2cc(Cl)cc(NS(C)(=O)=O)c2F)n1 | 2.6% |
| O=C(/C=C/c1ccc(O)cc1)OC1[C@H](O)CC(O)(C(=O)O)C[C@H]1O (stereo not given in full) | -1.9% [at 57.7 µM] |
| Cc1noc(-c2ccc(-c3ccc(CC(=O)O)cc3)cc2)c1NC(=O)O[C@H](C)c1ccccc1 | -9.15% |
| CC12CCC3c4ccc(OC5OC(C(=O)O)C(O)C(O)C5O)cc4CCC3C1CCC2O (stereo not given) | -0.816% |
| CC(=O)NC[C@H]1CN(c2ccc(N3CCN(C(=O)CO)CC3)c(F)c2)C(=O)O1 | 4.85% |
| C[C@H](N)C(=O)N[C@@H](Cc1ccc(O)cc1)C(=O)N1CCC[C@H]1C(=O)NCC(=O)N[C@@H](CCCCN)C(=O)N[C@@H](Cc1ccccc1)C(N)=O | -3.04% [at 30.2 µM] |
| CC1=C(C(=O)OCc2ccccc2)C(c2ccc(-c3ccccc3)cc2)NC(=O)N1CCCCCC(=O)O (stereo not given) | -17.8% |
| CC(Oc1ccc2[nH]nc(/C=C/c3cnn(CCO)c3)c2c1)c1c(Cl)cncc1Cl (stereo not given) | 1.48% |
| COC(=O)CC(O)CC(O)/C=C/c1c(C)ccc2c1C(O)CC(C)C2 (stereo not given) | 1.02% [at 57.7 µM] |
| COc1cc(Br)c(S(=O)(=O)Nc2ccc(C(F)(F)F)c(O[C@@H]3CCN(C)C3)c2)cc1OC | 4.22% |
| C=C(C(=O)O)C1CCC2(C)CCC(O)C(C)(O)C2C1 (stereo not given) | 0.832% |
| OCC1OC(Oc2cc(O)cc(/C=C/c3ccc(O)cc3)c2)C(O)C(O)C1O (stereo not given) | 2.33% [at 57.7 µM] |
